Most compounds without a hit are left out; they make up all but 1.2% or so of the library.
EPAC1 antagonist = qHTS for Antagonist of cAMP-regulated guanine nucleotide exchange factor 3 (EPAC1): primary screen; EPAC1 GEF assay, Rap1b-BODIPY-GDP exchange fluorescence; Rap guanine nucleotide exchange factor 3 (Homo sapiens), O95398; Potency, µM (series often up to 115 µM), for the others: at the highest dose activity change, negative = inhibition, hits mostly inhibitors; hit rate 0.14% among 360,000; AID 720709, 2013;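 further: plate controls were vehicle for no effect and positive control for full effect; nearly all actives have a fitted effect of over 50% in size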
EPAC2 antag = qHTS for Antagonist of cAMP-regulated guanine nucleotide exchange factor 2 (EPAC2): primary screen; Rap guanine nucleotide exchange factor 4 (Homo sapiens), Q8WZA2; EPAC2 GEF exchange of Rap1B-BODIPY-GDP, fluorescence; Potency, µM (series often up to 114 µM), without a hit: top-dose activity, negative = inhibition, usual class: inhibitors; hit rate 0.18% among 360,000; AID 720708, 2013; further: on the % scale 0 is the no-effect control and ±100 the full control effect; nearly all actives have a fitted effect of over 45% in size
VDR inh = Inhibitors of the vitamin D receptor (VDR): qHTS. Vitamin D3 receptor (Homo sapiens), P11473. VDR-SRC2-3 peptide fluorescence polarization, 2 h. Potency, µM, for inactives: max response, negative = inhibition, actives largely listed as inhibitors. hit rate 0.93% among 400,000; further: on the % scale 0 is the no-effect control and ±100 the full control effect
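FP read-out; VDR + SRC2-3 coactivator peptide; 23 nl compound by pintool; 2 h RT incubation; reagents held at 4 deg C, protected from light.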
USP1 inh = Inhibitors of USP1/UAF1: Primary Screen. Ubiquitin carboxyl-terminal hydrolase 1 (Homo sapiens), O94782. recombinant USP1/UAF1, Ub-Rhodamine cleavage fluorescence. Potency, µM (doses to about 57.1 µM), for the others: at the top dose activity change, negative = inhibition, hits mostly inhibitors. hit rate 0.23% among 390,000. AID 743255, 2014; further: on the % scale 0 is the no-effect control and ±100 the full control effect; nearly all actives have a fitted effect of over 60% in size
Target sequence (O94782 whole entry, looked up): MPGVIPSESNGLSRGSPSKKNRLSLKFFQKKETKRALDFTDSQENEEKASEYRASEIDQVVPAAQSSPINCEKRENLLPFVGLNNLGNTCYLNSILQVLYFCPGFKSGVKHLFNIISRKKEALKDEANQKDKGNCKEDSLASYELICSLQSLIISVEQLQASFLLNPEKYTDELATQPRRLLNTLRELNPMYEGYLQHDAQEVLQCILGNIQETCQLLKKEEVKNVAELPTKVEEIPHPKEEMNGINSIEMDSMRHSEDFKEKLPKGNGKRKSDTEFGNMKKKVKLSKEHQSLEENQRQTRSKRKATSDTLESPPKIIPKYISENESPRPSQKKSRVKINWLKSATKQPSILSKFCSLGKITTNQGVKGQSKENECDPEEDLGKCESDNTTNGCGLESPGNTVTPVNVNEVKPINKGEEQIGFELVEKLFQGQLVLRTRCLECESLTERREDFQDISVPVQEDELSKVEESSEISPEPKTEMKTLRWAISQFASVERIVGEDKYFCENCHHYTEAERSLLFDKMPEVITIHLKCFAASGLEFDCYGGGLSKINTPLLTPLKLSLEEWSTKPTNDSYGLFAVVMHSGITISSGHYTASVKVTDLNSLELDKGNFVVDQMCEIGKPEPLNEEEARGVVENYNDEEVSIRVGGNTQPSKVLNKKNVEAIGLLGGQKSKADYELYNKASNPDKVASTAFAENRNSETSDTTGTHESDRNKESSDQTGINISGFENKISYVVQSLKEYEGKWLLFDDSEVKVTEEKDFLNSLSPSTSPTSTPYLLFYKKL
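USP1/UAF1 complex at 1 nM was preincubated with compound for 15 min at room temperature, then Ub-Rho substrate (150nM final) was added. Fluorescence (480/540 nm) was read kinetically, 6 reads every 60 seconds.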
EPAC1 ag = qHTS for Agonist of cAMP-regulated guanine nucleotide exchange factor 3 (EPAC1): primary screen. EPAC1 agonist qHTS, biochemical assay; response scale: 100% = response to 6.5 mM cAMP. Rap guanine nucleotide exchange factor 3 (Homo sapiens), O95398. hit rate 0.073% among 360,000. Potency, µM (doses to about 154 µM), without a hit: at the highest dose activation, actives largely listed as activators; further: nearly all actives have a fitted effect of over 60% in size
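Nucleotide exchange by EPAC1 (100 nM) on Rap1B–BODIPY-GDP (250 nM) in the presence of 50 uM GDP is tracked fluorescently at 480/540 nm over 30 min. Signals are normalized to a 6.5 mM cAMP control.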
EPAC2 agonist = qHTS for Agonist of cAMP-regulated guanine nucleotide exchange factor 4 (EPAC2): primary screen; EPAC2 activation, biochemical qHTS; response scale: 100% = 6.5 mM cAMP response; Potency, µM (top dose mostly 154 µM), for the others: at the highest dose activation, usual class: activators; hit rate 0.079% among 360,000; AID 720711, 2013; further: nearly all actives have a fitted effect of over 50% in size
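Nucleotide exchange monitored as fluorescence drop when BODIPY-GDP leaves Rap1B. Reaction: 100 nM EPAC2, 250 nM RAP1B-BODIPY-GDP, 50 uM GDP, room temperature, kinetic read over 30 min. Activity expressed relative to 6.5 mM cAMP.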
VDR inh confirm = qHTS for Inhibitors of the vitamin D receptor (VDR): Hit Validation in Primary Screen; AID 602199, 2012; hit rate 89% among 840; shares compounds with VDR inh; Potency, µM, hits mostly inhibitors; VDR-coactivator inhibition assay, qHTS confirmation
VDR FP fluor = qHTS for Inhibitors of the vitamin D receptor (VDR): Hit Validation using a Fluorescein Assay. shares compounds with VDR inh. VDR-coactivator binding, fluorescein fluorescence polarization. AID 602200, 2012. Potency, µM (titrated, usually from 57.1 µM), for the others: at the highest dose activity change, negative = inhibition, most hits filed as inhibitors. hit rate 48% among 840
VDR bla = qHTS for Inhibitors of the vitamin D receptor (VDR): Hit Validation using a Beta-Lactamase Assay | shares compounds with VDR inh | VDR beta-lactamase reporter cells, FRET ratio; cells co-treated with VDR agonist LG190178 | Potency, µM (top dose mostly 46.1 µM), inactives show at the highest dose activity change, negative = inhibition, most hits filed as inhibitors | hit rate 23% among 840; further: on the % scale 0 is the no-effect control and ±100 the full control effect
VDR cytotox = qHTS for Inhibitors of the vitamin D receptor (VDR): Hit Validation using a Cytotoxicity Assay; cytotoxicity counter-screen, cell viability, qHTS; shares compounds with VDR inh; Potency, µM (doses to about 48.3 µM), without a hit: top-dose activity change, negative = cytotoxicity, most hits filed as cytotoxic; AID 602204, 2012; hit rate 18% among 840;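 further: plate controls were DMSO for no effect and high-concentration cycloheximide for full effect; nearly all actives have a fitted effect of over 75% in size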
Starred values were filed as active, the others as inactive; ? = inconclusive; nt = no result given; ! = a repeat was not active. The call rests on the fitted dose curve; in most records, active means well fitted curve in the direction sought with a large enough effect; inconclusive means small, poorly fitted or top-dose-only effect, or another doubt; inactive means no such curve, though single readings can be large; an effect the other way counts as inactive or inconclusive. Potency means the concentration at half of the fitted maximal effect.

SMILES	EPAC1 antagonist	EPAC2 antag	VDR inh	USP1 inh	EPAC1 ag	EPAC2 agonist	others
COc1ccc2c3c1OC1C[C@@H](O)C=C[C@@]31CCN(C)C2 (stereo not given in full)	nt	nt	-2%	nt	nt	nt
OC[C@@H]1[C@@H](O)[C@H](O)[C@H]2[C@@H](O)CCN21	nt	nt	-2%	nt	nt	nt
Cc1ccc(NC2C(=O)NC(=O)NC2=O)cc1	79µM*	?	14µM*	?	-7%	14%
NC1CCCC[C@H]1N (stereo not given in full)	nt	nt	3%	nt	nt	nt
CS(=O)(=O)c1ncc(Cl)c(C(=O)Nc2ccc3ccccc3c2)n1	-25%	6%	13µM*	-10%	-8%	1%	VDR inh confirm=8.4*;VDR FP fluor=?;VDR bla=16µM*;VDR cytotox=?
N=C1/C(=C\c2ccc(OC(=O)c3ccccc3Cl)cc2)C(=O)N=C2SC(N3CCOCC3)=NN12	?	-10%	?	?	-5%	4%
COc1cccc(-n2c(/C=C/c3ccccc3O)nc3ccccc3c2=O)c1	nt	nt	-23%	-3%	nt	nt
O=C1NC(=S)NC(=O)C1C(=O)Nc1ccccc1	nt	nt	-22%	nt	nt	nt
CC1CC2CCC(O2)C(C)C(=O)OC(C)CC2CCC(O2)C(C)C(=O)OC(C)CC2CCC(O2)C(C)C(=O)OC(C)CC2CCC(O2)C(C)C(=O)O1 (stereo not given)	nt	nt	10%	nt	nt	nt
NCC(O)c1cc(O)c(O)cc1F (stereo not given)	-3%	5%	28µM*!	-13%	8%	-5%
COc1cc(/C=C/c2nc3ccccc3c(=O)n2-c2cccc(O)c2)ccc1O	50µM*	-2%	-2%	-11%	5%	-1%
CC(C)C[C@H](NC(=O)CNC(=O)[C@H](CCC(N)=O)NC(=O)[C@H](Cc1ccc(O)cc1)NC(=O)[C@@H](NC(=O)[C@H](Cc1ccc(O)cc1)NC(=O)CNC(=O)[C@@H](N)CCCN=C(N)N)C(C)C)C(=O)O	nt	nt	12%	nt	nt	nt
CN(C)CCN(C)CCc1ccc(Cl)c(Cl)c1	nt	nt	-2%	nt	nt	nt
CN1C(=O)[C@]23CC4=CC=C[C@H](O)[C@H]4N2C(=O)[C@@]1(CO)SS3	nt	nt	4µM*	nt	nt	nt
Cc1ccc2nc3sc(=O)sc3nc2c1	nt	nt	8.9µM*	nt	nt	nt
CCC(C)C(=O)OC1C(O)C2C(CN3CC(C)CCC3[C@]2(C)O)C2C[C@]34O[C@@]5(O)C(OC(=O)C(C)(O)CC)CCC3(C)C5C(OC(C)=O)C(OC(C)=O)C4[C@@]21O (stereo not given in full)	nt	nt	2%	nt	nt	nt
CS/C(N)=C(C#N)/C(C#N)=C(\N)SC	nt	nt	45µM*	nt	nt	nt
CCOC(=O)COc1ccc(/C=C2\C(=O)NC(=S)N(c3ccc(OC)cc3)C2=O)cc1OC	-26%	13%	45µM*	-19%	2%	5%	VDR inh confirm=24*;VDR FP fluor=14µM*;VDR bla=22%;VDR cytotox=15%
CCOC(=O)[C@]12Cc3ccccc3[C@H]1N(Cc1ccccc1)C(=O)c1cc(OC)ccc12	-24%	28µM*	nt	nt	4%	8%
O=[N+]([O-])c1ccc(NCc2ccc(Cl)cc2)c2ccncc12	13%	3%	7%	?	-5%	6%
O=[N+]([O-])c1ccc(NCc2ccccc2)c2nonc12	34%	36%	-7%	22µM*	56µM*	56µM*
O=C(Nc1ccc(Oc2ccc(Cl)cc2)c(Cl)c1)c1cc(I)cc(I)c1O	40µM*	?	?	?	-14%	4%
Fc1ccc(C(OCCN2CCN(C/C=C/c3ccccc3)CC2)c2ccc(F)cc2)cc1	nt	nt	-17%	nt	nt	nt
CON(C)C(=O)Nc1ccc(Br)c(Cl)c1	nt	nt	6%	nt	nt	nt
CCOC(=O)[C@]12Cc3cc(Cl)ccc3[C@H]1N(C(C)C)C(=O)c1ccccc12	-5%	17µM*	nt	nt	-7%	9%
SMILES	EPAC1 antagonist	EPAC2 antag	VDR inh	USP1 inh	EPAC1 ag	EPAC2 agonist	others
COc1cc2c(cc1O)[C@@H]1Cc3ccc(OC)c(O)c3CN1CC2	-30%	8%	-7%	14µM*	-7%	9%
CC(C)(C)OC(=O)C(Br)CCBr (stereo not given)	nt	nt	-1%	nt	nt	nt
O=C1NC(=O)C(Nc2ccccc2)C(=O)N1	-29%	-3%	25µM*	-17%	-1%	3%
O=C1OC(c2cc(I)c(O)c(I)c2)(c2cc(I)c(O)c(I)c2)c2ccccc21	nt	nt	20µM*	nt	nt	nt
CCOP(=S)(OCC)SCn1c(=O)oc2cc(Cl)ccc21	nt	nt	35µM*	nt	nt	nt
Nc1ccc2ccc3cccc[n+]3c2c1	342%	360%	-13%	28µM*	100µM*	112µM*
CCNC(=S)NCCC1=c2ccccc2=N/C1=C\c1c(O)n(C)c(=O)n(C)c1=O	2%	19%	32µM*	-21%	2%	7%
COC(=O)COc1ccc(/C=C2\C(=O)NC(=S)N(c3ccc(C)cc3)C2=O)cc1OC	1%	2%	25µM*	-22%	3%	2%	VDR inh confirm=6.7*;VDR FP fluor=?;VDR bla=15%;VDR cytotox=26%
